Screening results (PubChem BioAssay)
This is one part of a sample in which hits are shown more often than they occur.
ROS inducer: inducers of reactive oxygen species in cancer cells. U2OS ROS induction, H2DCF-DA fluorescence. ROS induction (% of piperlongumine), % at 10 µM. hit rate 2% among 46,000; in the data active means ROS induction above about 79%, passing the limit was not always enough
PD-1 reverse act: reversal of PD-1 mediated T-cell inhibition; primary human CD4 T cells, PD-L1 beads, CellTiter-Glo 96 h; activation, % (no concentration beside the values); 29,000 tested, under 10 active; call rule not given here
MITF inhib: MITF inhibition | TRPM1 promoter luciferase, luminescence, 24 h | inhibition, % (no concentration beside the values) | hit rate 0.28% among 37,000 | AID 2240; in the data active means inhibition above about 85%;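 further: human melanocyte line stably carrying TRPM1 promoter luciferase reporter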
NOMO-1 viab: STK33 inhibitor candidate reducing NOMO-1 cell viability | NOMO-1 AML viability, CellTiter-Glo luminescence, 72 h | inhibition, % (test concentration not listed) | hit rate 7.5% among 37,000 | AID 2330; in the data active means inhibition above about 80%
YB-1 expression: YB-1 expression inhibition; U2OS, qRT-PCR YB-1 vs CDIP delta delta Cp, 16 h; hits give high values; zero = DMSO, each unit about twofold; delta delta Cp (YB-1 minus CDIP) (no concentration beside the values); hit rate 0.37% among 30,000;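 active means delta delta Cp rounded down to an integer at or above 3, about 3 SD of DMSO wells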;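 further: higher means less YB-1 transcript or more CDIP transcript relative to DMSO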
Hits are given with their value; . = inactive; / = not tested or not shown.

SMILES	ROS inducer	PD-1 reverse act	MITF inhib	NOMO-1 viab	YB-1 expression
Cc1ccc(S(=O)(=O)Nc2ccc3c(c2)C(=O)N([C@@H](C)CO)C[C@H](C)[C@H](CN(C)Cc2ccc(C(=O)Nc4ccccc4N)cc2)O3)cc1	.	.	.	109.9	.
CC(C)NC(=O)Nc1ccc2c(c1)C(=O)N([C@@H](C)CO)C[C@H](C)[C@H](CN(C)Cc1ccc(C(=O)Nc3ccccc3N)cc1)O2	.	/	/	/	.
Cc1oc2c(c1C(=O)N1CCC(C)CC1)C(=O)c1ccccc1C2=O	.	.	85	113	.
COc1cccc(C(Nc2cc(C)ccn2)c2ccc3ccc(C)nc3c2O)c1 (configuration not stated)	.	.	.	96.6	/
Cc1ccc(S(=O)(=O)N(C)C[C@H]2Oc3c(NC(=O)Nc4ccc(C(F)(F)F)cc4)cccc3C(=O)N([C@H](C)CO)C[C@H]2C)cc1	.	.	.	85	.
Cc1cc(C)cc(NC(=O)C(C)Oc2ccccc2)c1 (configuration not stated)	.	/	/	/	/
Cc1ccc2c(c1)c1nnc(SCCN3CCOCC3)nc1n2Cc1ccccc1	113	.	.	.	/
COc1ccc(NC(=O)Nc2cccc3c2O[C@@H](CN(C)Cc2ccc(Cl)c(Cl)c2)[C@@H](C)CN([C@H](C)CO)C3=O)cc1	.	.	.	97	.
COc1ccc(S(=O)(=O)Nc2ccc3c(c2)CC(=O)N([C@@H](C)CO)C[C@H](C)[C@H](CN(C)Cc2ccc(Cl)c(Cl)c2)O3)cc1	.	.	.	105	.
COc1ccc(/C=C/C(=O)OC2CCCCC2)cc1	.	.	.	95.2	.
C[C@@H]1CN([C@H](C)CO)C(=O)c2cc(N(C)C)ccc2O[C@H]1CN(C)Cc1ccc(C(=O)Nc2ccccc2N)cc1	.	/	/	/	.
CCOC(OCC)P(=O)(O)CCCNCc1ccc(Cl)c(Cl)c1	.	/	87.6	.	.
C[C@H]1CN([C@@H](C)CO)C(=O)c2cc(NS(=O)(=O)c3ccc(F)cc3)ccc2O[C@H]1CN(C)Cc1ccc(Oc2ccccc2)cc1	.	.	.	.	.
Cc1cc(=O)[nH]c(SCc2nc3ccccc3[nH]2)n1	.	.	.	.	.
C[C@@H]1CN([C@@H](C)CO)C(=O)Cc2cc(NC(=O)Nc3ccc(C(F)(F)F)cc3)ccc2O[C@@H]1CN(C)Cc1ccc2c(c1)OCO2	.	/	.	122.4	.
C[C@H]1CN([C@@H](C)CO)C(=O)c2cc(N(C)C)ccc2O[C@H]1CN(C)Cc1ccc(C(=O)Nc2ccccc2N)cc1	.	.	.	110	.
Cc1ccc(N(c2ccc(C)cc2)c2cccnc2)cc1	.	/	/	/	/
COc1ccc(NC(=O)Nc2ccc3c(c2)C(=O)N([C@H](C)CO)C[C@H](C)[C@H](CN(C)Cc2ccc(-c4ccccc4)cc2)O3)cc1	.	.	.	.	.
O=C(C1=C[C@@H](c2ccc3c(c2)Cc2ccccc2-3)C[C@@H](OCc2ccc(CO)cc2)O1)N1CCN(Cc2ccc3c(c2)OCO3)CC1	.	/	/	/	.
CCSc1nc(SCC)c2c3c([nH]c2n1)CCCC3	.	/	/	/	/
COC(=O)COc1cccc(NC(=O)c2ccccc2)c1	.	.	.	122	/
CC(C)Cc1c(O)nc(SCC(=O)NC(C)(C)C)[nH]c1=O	.	.	.	.	.
C[C@@H]1CN([C@H](C)CO)C(=O)c2cc(NS(=O)(=O)c3ccc(Cl)cc3)ccc2O[C@H]1CN(C)Cc1ccccc1	.	.	.	.	.
COc1ccc(CN(C)C[C@H]2Oc3ccc(NS(=O)(=O)c4ccc(OC)cc4)cc3CC(=O)N([C@H](C)CO)C[C@H]2C)cc1	.	/	.	.	.
O=c1cc(CSc2cccc3cccnc23)c2ccc(O)cc2o1	.	.	.	110	.
SMILES	ROS inducer	PD-1 reverse act	MITF inhib	NOMO-1 viab	YB-1 expression
CC(=O)Nc1ccc(OCC(=O)Nc2ccc(Cl)c(Cl)c2)cc1	.	.	.	.	/
C[C@H](CO)N1C[C@H](C)[C@H](CN(C)S(=O)(=O)c2ccc(Cl)cc2)Oc2c(NC(=O)NC3CCCCC3)cccc2C1=O	97	.	.	120	.
C[C@@H]1CN([C@@H](C)CO)C(=O)c2cc(N(C)C)ccc2O[C@H]1CN(C)Cc1ccc(C(=O)Nc2ccccc2N)cc1	.	.	.	110	.
CC1Oc2c3c(c4c(-c5ccccc5)cc(=O)oc4c2C(=O)C1C)OC(C)(C)C=C3 (configuration not stated)	114	/	/	/	.
C[C@H](CO)N1C[C@H](C)[C@@H](CN(C)Cc2ccc(Oc3ccccc3)cc2)Oc2c(NS(=O)(=O)c3ccc(Cl)cc3)cccc2C1=O	112	.	.	104	.
C[C@@H]1O[C@@H](Oc2cc(O)c3c(=O)c(-c4ccc(O)cc4)coc3c2)[C@H](O)[C@H](O)[C@H]1O	.	.	.	.	3.9
N#Cc1c(C(F)(F)F)cc(-c2cccs2)nc1S/C=C/C(=O)c1ccccc1	126	.	.	116	.
C[C@H](CO)N1C[C@H](C)[C@@H](CN(C)CC2CCCCC2)Oc2c(NC(=O)Nc3ccc(C(F)(F)F)cc3)cccc2C1=O	.	.	.	121	.
COC(=O)C1=CN(C2CC2)C=C(C(=O)OC)C1c1ccccc1	.	.	.	.	.
CCc1ccccc1NC(=O)C(C)n1nc([N+](=O)[O-])c(Br)c1C (configuration not stated)	111.4	.	.	.	/
Cc1ccc2c(C)c(C(=O)Nc3sc4c(c3C(=O)NCC3CCCO3)CCC4)oc2c1 (configuration not stated)	/	/	.	.	/
CS(=O)CCNC(=O)Nc1ccc(Cl)c(Cl)c1 (configuration not stated)	.	/	/	/	/
C[C@@H]1CN([C@@H](C)CO)C(=O)c2cccc(NC(=O)c3nc4ccccc4s3)c2O[C@H]1CN(C)S(=O)(=O)c1ccc(Cl)cc1	80	.	.	93	.
C[C@H](CO)N1C[C@H](C)[C@H](CN(C)Cc2ccc(Oc3ccccc3)cc2)Oc2ccc(NC(=O)CCCCCC(=O)Nc3ccccc3N)cc2CC1=O	.	.	.	140	.
C[C@H](CO)N1C[C@H](C)[C@@H](CN(C)S(C)(=O)=O)Oc2ccc(NC(=O)Nc3ccc(F)cc3)cc2C1=O	.	/	.	.	.
Cc1ccc(NC(=O)CSc2nnc(-c3cccnc3)n2-c2ccc(Br)cc2)cc1F	77	.	.	.	/
C[C@@H]1O[C@@H](Oc2ccc(-c3coc4cc(O[C@@H]5O[C@@H](C)[C@H](O)[C@@H](O)[C@H]5O)cc(O)c4c3=O)cc2)[C@H](O)[C@H](O)[C@H]1O	.	.	.	.	.
CCc1nc(SCS(=O)(=O)c2ccc(C)cc2)c(C#N)c2c1CCCC2	.	.	.	.	.
O=C1CON(c2ccc(Cl)c(Cl)c2)C(=O)N1	.	/	/	/	/
COc1ccc(NC(=O)Nc2cccc3c2O[C@@H](CN(C)Cc2ccc(Cl)c(Cl)c2)[C@@H](C)CN([C@@H](C)CO)C3=O)cc1	.	.	.	121	.
CC(Oc1ccc(Br)cc1)C(=O)NCCN1CCOCC1 (configuration not stated)	/	/	.	.	/
